Hits are enriched below; roughly 4.1% of the tested compounds scored in any of these assays.
FMDV antiviral – blocks foot and mouth disease virus. FMDV antiviral cell-based qHTS. Potency, µM (series often up to 57.9 µM), inactives show at the top dose activity change, negative = inhibition, most hits filed as inhibitors. 410,000 tested, 1.2% active; calls by dose curve; tested in HEK293T cells; further: read-out not given here; nearly all actives have a fitted effect of over 45% in size
AmpC no deterg – AmpC beta-lactamase inhibition without detergent; P00811; AmpC nitrocefin hydrolysis, absorbance 480 nm, 0.0001% Triton; Potency, µM (titrated, usually from 57.1 µM), for inactives: at the highest dose activity change, negative = inhibition, most hits filed as inhibitors; 330,000 tested, 0.52% active;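 further: plate controls were no compound for no effect and no enzyme for full effect; nearly all actives have a fitted effect of over 20% in size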
Target sequence (P00811 whole entry, looked up): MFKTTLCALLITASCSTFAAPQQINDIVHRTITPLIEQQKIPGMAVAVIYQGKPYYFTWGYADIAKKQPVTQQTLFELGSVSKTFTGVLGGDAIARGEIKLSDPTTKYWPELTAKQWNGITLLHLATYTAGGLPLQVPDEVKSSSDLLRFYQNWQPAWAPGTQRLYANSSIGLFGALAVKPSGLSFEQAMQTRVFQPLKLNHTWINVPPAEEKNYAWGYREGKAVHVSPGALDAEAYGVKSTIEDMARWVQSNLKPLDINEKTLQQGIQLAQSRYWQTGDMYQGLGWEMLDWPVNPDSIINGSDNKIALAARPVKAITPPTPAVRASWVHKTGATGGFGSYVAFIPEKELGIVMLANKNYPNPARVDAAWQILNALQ
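20 mM phosphate pH 7.0 + 0.01% (detergent screen) or 0.0001% Triton X-100; 5.3 nM AmpC reagent; cpd preinc 15 min RT; nitrocefin (800 uM stock) to start; A480 q20 s × 4 min; Activity was normalised to no-enzyme and no-compound control wells.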
AmpC detergent – blocks E. coli AmpC beta-lactamase in detergent assay; P00811; AmpC hydrolysis of nitrocefin, absorbance 480 nm, 0.01% Triton; Potency, µM (titrated, usually from 114 µM), for the others: top-dose activity change, negative = inhibition, most hits filed as inhibitors; 370,000 tested, 0.041% active; AID 485294;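 further: 0% = no-compound wells and -100% = no-enzyme wells; nearly all actives have a fitted effect of over 25% in size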
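AmpC (5.3 nM in the dispensed reagent) in 20 mM phosphate pH 7.0 with 0.01% (detergent screen) or 0.0001% Triton X-100 was preincubated with compounds for 15 min at room temperature. Nitrocefin was then added from an 800 uM solution, and hydrolysis was followed at 480 nm.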
AMA1 RON2 block – inhibitors of Plasmodium falciparum AMA1-RON2 interaction. AlphaScreen AMA1-biotinylated RON2 peptide binding. Potency, µM (top dose mostly 58.2 µM), for the others: top-dose activity change, negative = inhibition, usual class: inhibitors. 360,000 tested, 0.2% active;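 further: 0% = vehicle wells and -100% = peptide control; nearly all actives have a fitted effect of over 45% in size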
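AMA1 (3D7) with his tag at 25 nM final met compounds first, then biotinylated RON2 peptide at 25 nM; detection used donor plus acceptor beads, 10 µg/mL apiece, read by AlphaScreen after 30 min at room temperature.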
Sm TGR block – inhibitors of Schistosoma mansoni thioredoxin glutathione reductase; Q962Y6; purified TGR, DTNB reduction, TNB absorbance 405 nm; Potency, µM (highest dose often 114 µM), inactives show at the top dose activity change, negative = inhibition, actives largely listed as inhibitors; 360,000 tested, 3% active; further: nearly all actives have a fitted effect of over 60% in size
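First, TGR (20 nM dispensed) and NADPH were mixed with compound. Second, a 15 min room-temperature incubation followed. Third, further NADPH and then DTNB were added to start the reaction. Finally, TNB absorbance was monitored kinetically.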
* = called active by the depositor; ? = inconclusive; . = no result shown. Unless noted, the call rests on the fitted dose curve; in most records, active means well fitted curve in the direction sought with a large enough effect; inconclusive means small, poorly fitted or top-dose-only effect, or another doubt; inactive means no such curve, though single readings can be large; an effect the other way counts as inactive or inconclusive. Unless noted, on the % scale 0 is the no-effect control and ±100 the full control effect; potency means the concentration at half of the fitted maximal effect.

SMILES | FMDV antiviral | AmpC no deterg | AmpC detergent | AMA1 RON2 block | Sm TGR block
O=C(c1ccc2c(c1)CCN2S(=O)(=O)c1ccc(Cl)cc1)N1CCN(c2ccccc2F)CC1 | -28% | . | 1% | . | 1%
COc1ccc(C2C(C(N)=O)=C(C)Nc3nc(SCc4ccccc4Cl)nn32)cc1OC (centres undefined) | -11% | . | 2% | . | -3%
COCCn1c(C)cc(O)c(C(c2ccccc2)N2CCC(C)CC2)c1=O (centres undefined) | -10% | . | 1% | . | 22µM*
COc1cccc(CNC(=O)c2cc(S(=O)(=O)N3CCCCCC3)cn2C)c1 | -14% | . | -5% | . | -5%
Cc1cccn2c(=O)cc(COc3cccc(NC(=O)c4cccc(Cl)c4)c3)nc12 | -10% | . | 1% | . | -3%
COc1ccc(C(NC(=O)/C=C/c2ccco2)c2ccc(OC)c(OC)c2)cc1 (centres undefined) | -10% | 31% | -6% | -18% | 25µM*
COC(=O)c1c(OCc2ccccn2)cc(=O)n2c1CCN(C(=O)c1cc(C(C)C)nn1C)CC2 | 1% | . | . | . | .
Cc1ccc(NCc2nnc(SCC(=O)NCc3ccco3)n2CC2CCCO2)cc1Cl (centres undefined) | -21% | 105% | ? | 19% | 50µM*
Cn1cc(/C=N/n2cnc3sc4c(c3c2=O)CCCC4)c2ccccc21 | 10% | -13% | 1% | -4% | 4%
COc1cc(C2c3c(oc4ccccc4c3=O)C(=O)N2c2nncs2)cc(OC)c1OC (centres undefined) | 8% | . | 26% | . | 9%
Cc1nc(SCc2nc3ccccc3[nH]2)c2oc3ccc(Br)cc3c2n1 | 35µM* | -12% | . | . | .
CCCn1c(=S)[nH]c2cc(C(=O)N3CCCC(C(=O)OCC)C3)ccc2c1=O (centres undefined) | 18µM* | 0% | -10% | 93% | 1%
O=C(NCc1ccccn1)c1ccco1 | 6% | -12% | 3% | 96% | 50µM*
CCc1nn(CCCC(=O)N2CCN(c3cc(Cl)ccc3C)CC2)c(=O)c2cc3occc3n12 | -18% | . | -6% | . | -4%
Cc1ccc(N/C(N)=N/c2nc(C)cc(N3CCCCC3)n2)c(C)c1 | 16µM* | 1% | 2% | -13% | -12%
CCOc1cc(/C=C\c2[nH]c(=O)[nH]c(=O)c2[N+](=O)[O-])ccc1OC(C)CC (centres undefined) | 8.9µM* | -9% | -3% | -9% | -18%
Cc1c(C)n(C)c2ccc(C(=O)NCCc3ccco3)cc12 | 47% | -13% | -10% | -24% | 35µM*
CCN1CCN(CC(=O)N2N=C(c3cccs3)CC2c2ccc(OC)c(OC)c2)C(=O)C1=O (centres undefined) | -2% | 122% | ? | 4% | -1%
O=C(c1ccc(N2CCCCC2)c([N+](=O)[O-])c1)N1CCN(S(=O)(=O)c2ccccc2)CC1 | -19% | 30% | -5% | -24% | -10%
CN1CCN(C(=S)c2ccc(-c3cccc(Cl)c3Cl)o2)CC1 | -1% | 162% | ? | 14µM* | 3%
Cc1ccc(C(=O)NCc2ccco2)cc1Br | -7% | -26% | 2% | 27% | 45µM*
CC(=O)Cc1nsc(Nc2cccc(C)c2)n1 | 23% | -23% | -8% | 16% | -4%
Cc1ccc(-c2ccc(C(=O)Nc3ccccc3)o2)c2ccccc12 | 27% | -58% | ? | ? | 35µM*
CN1CCc2cc(O)c(O)cc2C(c2ccccc2)C1 (centres undefined) | -16% | -10% | 0% | -1% | -34%
CC(=S)c1c(C)cc2cc(C)ccn12 | -4% | -15% | -3% | ? | 18µM*
Cc1cc2nc3s/c(=C/c4ccc(-c5ccccc5C(=O)O)o4)c(=O)n3c2cc1C | 0% | -28% | -1% | -26% | 3.5µM*
